From PubChem
Compounds with a hit are over-represented: about 2.5% of the library has one in this group of screens.
G6PDH counter – L. mesenteroides G6PDH inhibitors, counter-screen for G6PDH-coupled screening assays, biochemical, Leuconostoc mesenteroides enzyme. glucose-6-phosphate dehydrogenase [Leuconostoc mesenteroides]. Purified L. mesenteroides G6PDH, diaphorase/resazurin coupled fluorescence, 45 min. inhibition, % at 5 µM. 200,000 compounds, 0.12% hits; in the data active means inhibition above about 50%
PfM18AAP inh – PfM18AAP inhibitors, malaria aminopeptidase, primary screen, biochemical, QFRET, recombinant enzyme; M18 aspartyl aminopeptidase (Plasmodium falciparum 3D7); H-Glu-NHMec fluorogenic cleavage; inhibition, % at 7.35 µM; 290,000 compounds, 1.2% hits; AID 1822, 2009;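 active means inhibition above the campaign mean inhibition over all tested compounds plus 3 SD, cut at about 28% in these data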;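 further: 0% = plate median of test compound wells and 100% = 2 mM ZnCl2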
PHOSPHO1 inh – PubChem AID 1565. Phosphoethanolamine/phosphocholine phosphatase (Homo sapiens), Q8TCT1. recombinant PHOSPHO1, absorbance phosphatase assay. inhibition, % at 13.3 µM. 290,000 compounds, 1.1% hits; in the data active means inhibition above about 60%
p97 ATPase inh – inhibitors of human p97 ATPase, primary screen, biochemical. Transitional endoplasmic reticulum ATPase (Homo sapiens), P55072. recombinant p97 ATPase, Kinase-Glo ATP luminescence, 3 h. inhibition, % at 8 µM. 220,000 compounds, 0.42% hits. AID 1481, 2009; in the data active means inhibition above about 15%;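 further: 0% = DMSO vehicle and 100% = wells lacking enzyme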
SUMO HTRF inh – inhibitors of in vitro SUMOylation cascade, primary screen, biochemical, HTRF, uHTS. HTRF SUMOylation assay, SAE1/SAE2 + UBC9. inhibition, % at 35 µM. 290,000 compounds, 0.36% hits; in the data active means inhibition above about 50%, passing the limit was not always enough
Target sequence (P63279 whole entry, looked up): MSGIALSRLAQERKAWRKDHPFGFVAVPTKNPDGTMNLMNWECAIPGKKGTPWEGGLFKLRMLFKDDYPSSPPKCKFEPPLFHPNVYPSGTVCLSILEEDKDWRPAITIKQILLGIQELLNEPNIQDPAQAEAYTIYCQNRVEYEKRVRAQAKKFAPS
HDAC3 inhib – HDAC3 deacetylase inhibitors, primary screen, biochemical, fluorescence, cell-free homogeneous; Histone deacetylase 3 (Homo sapiens), O15379; recombinant HDAC3, fluorogenic peptide/trypsin coupled; inhibition, % at 8.3 µM; 320,000 compounds, 0.15% hits; AID 2718, 2010; in the data active means inhibition above about 26%, passing the limit was not always enough
Target sequence (O15379 whole entry, looked up): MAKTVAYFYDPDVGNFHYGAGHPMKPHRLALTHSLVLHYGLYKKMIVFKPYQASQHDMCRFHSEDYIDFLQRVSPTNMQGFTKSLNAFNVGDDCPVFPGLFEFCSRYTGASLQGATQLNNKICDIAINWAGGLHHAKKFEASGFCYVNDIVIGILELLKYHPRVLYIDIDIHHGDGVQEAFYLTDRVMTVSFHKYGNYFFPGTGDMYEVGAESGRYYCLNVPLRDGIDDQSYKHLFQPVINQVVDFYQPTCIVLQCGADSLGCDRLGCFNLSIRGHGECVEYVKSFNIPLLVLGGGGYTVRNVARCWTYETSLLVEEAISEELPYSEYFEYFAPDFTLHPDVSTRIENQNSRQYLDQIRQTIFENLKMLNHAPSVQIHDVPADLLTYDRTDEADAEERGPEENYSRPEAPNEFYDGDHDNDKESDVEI
An asterisk follows results filed as active.

Results for COc1ccc(OC)c(C2CC(=O)N3CN(c4ccccc4)CSC3=C2C#N)c1 (centres undefined) ?
G6PDH counter: 10; PfM18AAP inh: 25; PHOSPHO1 inh: 83*; p97 ATPase inh: -4; SUMO HTRF inh: 10; HDAC3 inhib: 54*

What do the screens show for `COc1ccc(CCn2c(O)cc3nn(-c4nc5ccccc5s4)c(=O)c-3c2C)cc1`?
PfM18AAP inh: -2; PHOSPHO1 inh: 36; p97 ATPase inh: -8; SUMO HTRF inh: 63*; HDAC3 inhib: 10

What do the screens show for `CN(C)c1ccc(NC(=O)COC(=O)c2ccc3c(c2)OCO3)cc1`?
HDAC3 inhib: 33*

How did O=C(NC(=S)NNS(=O)(=O)c1ccccc1)c1ccccc1[N+](=O)[O-] do in these assays?
G6PDH counter: 0; PfM18AAP inh: 13; PHOSPHO1 inh: 2; p97 ATPase inh: 6; SUMO HTRF inh: -79; HDAC3 inhib: 10

What do the screens show for `CC(C)(C)c1nnc(N/N=C/c2ccccc2O)n(N)c1=O`?
G6PDH counter: 3; PfM18AAP inh: 52*; PHOSPHO1 inh: -3; p97 ATPase inh: 5; SUMO HTRF inh: -9; HDAC3 inhib: -16

Results for Cc1ccc2[nH]c(=O)c(CNC(C)C)cc2c1 ?
G6PDH counter: 1; PfM18AAP inh: 6; PHOSPHO1 inh: 62*; p97 ATPase inh: 6; SUMO HTRF inh: -6; HDAC3 inhib: -6

How did CCN(CCCNC(=O)C1CCC(=O)N1Cc1ccc(F)cc1)c1cccc(C)c1 (centres undefined) do in these assays?
G6PDH counter: -3; PfM18AAP inh: 6; PHOSPHO1 inh: -103; p97 ATPase inh: -9; SUMO HTRF inh: -9; HDAC3 inhib: 7

What do the screens show for `CCOC(=O)c1nn(-c2ccc3c(c2)CCN3C(C)=O)cc1O`?
G6PDH counter: 13; PfM18AAP inh: 1; PHOSPHO1 inh: 23; p97 ATPase inh: 6; SUMO HTRF inh: 52*; HDAC3 inhib: -158

How did COC(=O)c1cc(S(=O)(=O)NCc2ccc3c(c2)OCO3)cn1C do in these assays?
PfM18AAP inh: 5; PHOSPHO1 inh: 64*; HDAC3 inhib: -6

How did O=C1N=C(c2ccccc2)S/C1=C\c1cccs1 do in these assays?
G6PDH counter: -3; PfM18AAP inh: -3; PHOSPHO1 inh: 95*; p97 ATPase inh: 2; SUMO HTRF inh: 11; HDAC3 inhib: 4

Results for Oc1ccc(COCc2ccccc2)c2cccnc12 ?
G6PDH counter: 17; PfM18AAP inh: 3; PHOSPHO1 inh: -1; p97 ATPase inh: 6; SUMO HTRF inh: 0; HDAC3 inhib: 3

Results for CC(O)CCC(=O)NNC1=CC(=O)CC(C)(C)C1 (centres undefined) ?
G6PDH counter: 10; PfM18AAP inh: 1; PHOSPHO1 inh: 64*; p97 ATPase inh: 1; SUMO HTRF inh: -4; HDAC3 inhib: 9

How did CC(C)(C)c1ccc(C(=O)Nn2cnnc2)cc1 do in these assays?
PfM18AAP inh: 13; PHOSPHO1 inh: 9; SUMO HTRF inh: 5; HDAC3 inhib: 4

Results for Nc1nnc(CC(=O)N/N=C/c2ccc(-c3ccc(F)cc3)o2)s1 ?
PfM18AAP inh: 12; PHOSPHO1 inh: -64; p97 ATPase inh: -3; SUMO HTRF inh: 2; HDAC3 inhib: -1

What do the screens show for `CCn1c(SCC(=O)Nc2cccc(OC)c2)nnc1-c1ccc(Cl)cc1`?
G6PDH counter: 6; PfM18AAP inh: 8; PHOSPHO1 inh: 74*; p97 ATPase inh: 2; SUMO HTRF inh: 2; HDAC3 inhib: -4

How did Cc1ccc2c(c1)N(C(=O)CCC(=O)NCc1cccc(F)c1)CCO2 do in these assays?
PfM18AAP inh: 3; PHOSPHO1 inh: 23; SUMO HTRF inh: 4; HDAC3 inhib: -5

How did COc1ccc(C2CC(=O)N3CN(c4ccc(C)c(Cl)c4)CSC3=C2C#N)cc1 (centres undefined) do in these assays?
G6PDH counter: 14; PfM18AAP inh: 17; PHOSPHO1 inh: 83*; p97 ATPase inh: -8; SUMO HTRF inh: 23; HDAC3 inhib: 51*

How did CCSCCOC(=O)C1=C(C)N(C)C(=O)NC1c1ccc2c(c1)OCO2 (centres undefined) do in these assays?
PfM18AAP inh: 1; PHOSPHO1 inh: -12; SUMO HTRF inh: 8; HDAC3 inhib: -1

What do the screens show for `COc1ccc(CNS(=O)(=O)CCNC(=O)c2ccc(OC)cc2)cc1`?
HDAC3 inhib: 1

How did Cc1cccc(S(=O)(=O)C(C#N)c2nc3ccccc3nc2N2CCOCC2)c1 (centres undefined) do in these assays?
G6PDH counter: 7; PfM18AAP inh: 1; PHOSPHO1 inh: 78*; p97 ATPase inh: 3; SUMO HTRF inh: 34; HDAC3 inhib: -4

How did CN1CCC(OC(=O)c2cc3cc(Cl)cc(Cl)c3oc2=O)CC1 do in these assays?
PfM18AAP inh: 9; PHOSPHO1 inh: 61*; SUMO HTRF inh: 11; HDAC3 inhib: 1

How did Cc1cc(=O)n2nc(N3CCC(C(=O)NCCc4ccc(Cl)cc4)CC3)sc2n1 do in these assays?
PfM18AAP inh: -3; PHOSPHO1 inh: 33; SUMO HTRF inh: 2; HDAC3 inhib: -5

How did COc1ccc(S(N)(=O)=O)cc1C(=O)NCCCN1CCN(c2cccc(Cl)c2)CC1 do in these assays?
G6PDH counter: 5; PfM18AAP inh: 0; PHOSPHO1 inh: 66*; p97 ATPase inh: 0; SUMO HTRF inh: 2; HDAC3 inhib: 4

How did CCn1nc([N+](=O)[O-])c(C(C#N)c2nc3ccccc3n2C)c(Cl)c1=O (centres undefined) do in these assays?
G6PDH counter: 0; PfM18AAP inh: 1; PHOSPHO1 inh: 5; p97 ATPase inh: 5; SUMO HTRF inh: 5; HDAC3 inhib: 0

What do the screens show for `Cc1ccc(Cl)cc1Nc1nc(-c2sc(NC(=O)C(C)(C)C)nc2C)cs1`?
G6PDH counter: 4; PfM18AAP inh: 2; PHOSPHO1 inh: 72*; p97 ATPase inh: 6; SUMO HTRF inh: 9; HDAC3 inhib: 10

Results for Cc1cccc(C)c1N1C(=O)CCC(C)(C)C1=O ?
PfM18AAP inh: -2; PHOSPHO1 inh: 19; SUMO HTRF inh: 0; HDAC3 inhib: -6

What do the screens show for `FC(F)(F)c1cnc(-n2cc[nH]c2=S)c(Cl)c1`?
G6PDH counter: 4; PfM18AAP inh: -8; PHOSPHO1 inh: 98*; p97 ATPase inh: -2; SUMO HTRF inh: 21; HDAC3 inhib: -12

How did Cc1oc(-c2ccccc2Cl)cc1-c1nn2c(-c3ccco3)nnc2s1 do in these assays?
G6PDH counter: 3; PHOSPHO1 inh: 72*; SUMO HTRF inh: 34

What do the screens show for `NS(=O)(=O)c1ccc(NNC(=O)c2ccccc2)cc1`?
PfM18AAP inh: 21; PHOSPHO1 inh: 27; p97 ATPase inh: 5; SUMO HTRF inh: 15; HDAC3 inhib: 1
